# Compound activity: PubChem BioAssay, several laboratories
# A selection: hits, their analogues and other compounds. The true share with any hit is near 21%.
# CYP2C19 activ = human CYP2C19 activators, primary screen, biochemical, luminescence | recombinant CYP2C19, luciferin-H EGE luminescence; stronger effect = higher value; 0 = fully inhibited enzyme, 1 = untreated enzyme | activation factor at 5 µM | 96,000 tested, under 10 active | AID 1025, 2008;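 active = activation factor of at least 2 at 5 µM in the primary screen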;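 note: 0 = wells with 2.5 mM tranylcypromine and 1 = vehicle-only wells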
# Target sequence (P33261 whole entry, looked up): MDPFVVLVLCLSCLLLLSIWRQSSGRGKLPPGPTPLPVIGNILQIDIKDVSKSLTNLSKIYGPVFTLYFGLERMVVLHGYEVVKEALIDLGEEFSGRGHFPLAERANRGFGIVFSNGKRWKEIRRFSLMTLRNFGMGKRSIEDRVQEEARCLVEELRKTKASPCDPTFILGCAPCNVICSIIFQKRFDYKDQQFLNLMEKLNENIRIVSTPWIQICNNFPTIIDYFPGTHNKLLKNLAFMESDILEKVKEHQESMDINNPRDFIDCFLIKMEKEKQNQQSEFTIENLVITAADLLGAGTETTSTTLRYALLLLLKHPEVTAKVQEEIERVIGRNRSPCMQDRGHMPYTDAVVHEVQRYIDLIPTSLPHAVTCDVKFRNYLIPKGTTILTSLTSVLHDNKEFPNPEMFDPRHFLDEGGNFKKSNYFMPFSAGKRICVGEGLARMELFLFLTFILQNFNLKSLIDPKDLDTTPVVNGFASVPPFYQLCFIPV
# CYP2C9 activ = human CYP2C9 activators, primary screen, biochemical, luminescence. recombinant CYP2C9, luciferin-H conversion; stronger effect = higher value; factor 1 = untreated enzyme, 0 = blocked. activation factor at 5 µM. actives 1.4% (n = 96,000);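 active = activation factor of 2 or more for CYP2C9 at a 5 µM dose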;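 note: 0 = sulfaphenazole-blocked wells and 1 = vehicle-only wells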
# CYP2C9 inh = blockers of cytochrome P450 2C9 activity – biochemical, luminescence, ADME assay, primary screen. P11712. CYP2C9 Supersomes, luciferin-H conversion. inhibition, % at 5 µM. actives 20% (n = 96,000). AID 777, 2007;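 active = blocking of liver enzyme CYP2C9 beyond about 50% at 5 µM, limit read from the data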
# CYP2C19 inhib = blockers of cytochrome P450 2C19 activity – biochemical, luminescence, ADME assay, primary screen; CYP2C19 Supersomes, luciferin-H EGE luminescence, 30 min; inhibition, % at 5 µM; actives 21% (n = 96,000); AID 778, 2007;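 active = CYP2C19 inhibition above a set limit at 5 µM in the primary screen, cut at about 50% in these data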;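 note: plate controls were negative control wells for no effect and 2.5 mM tranylcypromine positive control for full effect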
# MRP1 act = H69AR viability gain despite doxorubicin, primary screen, MRP-1 activator project, H69AR cells, CellTiter-Glo; viability rescue; viability increase, % at 10 µM; actives 0.61% (n = 140,000);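 active = viability gain under doxorubicin at or above a set limit, the compound median plus 3 SD, cut at about 4.7% in these data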;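 note: MRP-1 overexpressing cells given doxorubicin 25 µM after compound pretreatment; 18-22 h compound pretreatment then 72 h with doxorubicin before readout; 0% = doxorubicin-only wells and 100% = vehicle-treated cells without doxorubicin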
# MRP reversal = reversal of MRP1-mediated doxorubicin resistance, primary screen, H69AR cells, doxorubicin co-treatment. H69AR cells + 2 uM doxorubicin, CellTiter-Glo, 72 h. differential viability (reversal), % at 10 µM. actives 0.04% (n = 85,000). AID 602, 2007;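 active = viability drop by adding the cancer drug above about 55%, with treated viability meeting a 40% cutoff, limit read from the data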;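 note: viability without doxorubicin minus viability with 2 µM doxorubicin for each compound; larger differential means the compound sensitizes cells more to doxorubicin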
# * hit, by the source's call; . = no result given.
SMILES,CYP2C19 activ,CYP2C9 activ,CYP2C9 inh,CYP2C19 inhib,MRP1 act,MRP reversal
CS(=O)(=O)N(Cc1ccccc1)c1ccc(C(=O)N2CCN(c3cccc(Cl)c3)CC2)cc1,0.1,0,98.1*,91.6*,-5.0,-10.8
COC(=O)c1cc(=O)nc2sc3ccccc3n12,1,0.2,81.4*,1.8,-1.3,-3.3
O=C(Cc1cccs1)NCc1ccccc1F,0.3,0.9,10.3,70.6*,-0.3,.
O=C(Nc1ccccc1)c1ccc(NC2CCCCC2)c(S(=O)(=O)N2CCOCC2)c1,0.2,0.2,82.3*,82.7*,0.5,-4.0
CCOc1ccc(Oc2cc(NC(=O)c3ccco3)cc([N+](=O)[O-])c2)cc1,0.7,0.5,52.8*,33.0,0.1,.
Cc1noc(C)c1COC(=O)c1ccccc1NC(=O)Cc1ccccc1,0,0,97.5*,99.0*,-3.2,5.7
Nc1c(NCCC2=CCCCC2)c(=O)[nH]c(=O)n1Cc1ccccc1,1,0.8,17.3,4.0,-2.0,-30.4
CC1(C)NC(=O)N(CC(=O)Nc2nc(-c3ccc(F)cc3)cs2)C1=O,1,1.6,-64.0,0.0,-1.7,.
CCNC(=S)NNC(=O)c1cc(C)nc2ccccc12,.,.,.,.,1.2,.
CCOC(=O)c1[nH]c2cc(OC)c(OC)cc2c1NC(=O)c1ccc2c(c1)OCO2,1,0.9,10.7,0.5,-1.6,-20.0
Nc1cccc(-n2nnnc2CN2CCOCC2)c1,.,.,.,.,0.7,.
CCCn1nc(C(=O)Nc2cccc(C(=O)OC)c2)c2ccccc2c1=O,0.4,0.2,78.8*,63.3*,-0.6,5.6
Cc1c(N)cc(C(=O)N2CCOCC2)cc1[N+](=O)[O-],.,.,.,.,0.3,.
Cc1nnc(Cl)c2nn(-c3ccccc3)c(C)c12,.,.,.,.,-1.7,.
O=C(COc1ccccc1)Nc1ccc(OC(F)(F)C(F)F)c(NC(=O)COc2ccccc2)c1,0.8,0.5,53.8*,16.9,-2.2,.
CCOC(=O)c1c(NC(=O)c2ccc(N3C(=O)[C@@H]4[C@H](C3=O)[C@H]3C=C[C@@H]4C3)cc2)sc2c1CC(C)CC2 (stereo partly drawn),.,.,.,.,-1.5,.
O=C(CSc1nc2c(c(=O)[nH]1)CCCC2)Nc1ccc(Cl)cc1F,1.1,1,4.6,-13.7,-0.2,-3.9
CC(C)NC(=O)CN(C(=O)CCC(=O)Nc1ccccn1)c1ccc(F)c(Cl)c1,0.3,0.7,31.4,66.4*,0.6,-1.6
CCOC(=O)C1=C(C)NC(C)=C(C(=O)OCC)C1C(=O)O,1,1,1.2,0.7,-1.8,-4.2
CC1=NOC(=O)/C1=C\c1ccc(-c2cc(Cl)ccc2Cl)o1,0.4,1,4.0,60.0*,-0.2,-0.9
Cc1ccc(C)c(N2CCN(C(=O)c3ccc(NS(=O)(=O)c4c(C)noc4C)cc3)CC2)c1,0.9,0,96.9*,7.1,3.5,.
COc1ccc(/C=N/n2c(SC)nnc2-c2ccccc2)c(OC)c1OC,0.2,0.3,67.4*,78.8*,-2.1,-40.5
O=C(CCl)Nc1cccn2ncnc12,1.1,1.3,-32.7,-5.5,-6.2,7.3
N#CCCCCN1c2cccc3cccc(c23)S1(=O)=O,0.1,4.9*,-388.5,85.3*,-2.2,-7.5
O=C(CSc1nc2ccccc2c(=O)n1-c1ccc(F)cc1F)c1c[nH]c2ccccc12,.,.,.,.,-3.1,.
SMILES,CYP2C19 activ,CYP2C9 activ,CYP2C9 inh,CYP2C19 inhib,MRP1 act,MRP reversal
O=c1c2ccccc2[nH]c(=S)n1CCCN1CCOCC1,0.4,1,3.7,59.9*,0.0,7.1
Brc1ccccc1-c1nnc2sc(-c3ccc4c(c3)OCCO4)nn12,0.3,0,96.5*,74.4*,-1.5,-29.2
O=C(Nc1ccccc1)c1nnn(Cc2ccccc2)c1NC(=O)C(F)(F)F,0.4,0.1,86.4*,56.9*,-1.8,12.8
Clc1ccc2c(c1)c1ccccc1n2CN1CCOCC1,0.3,0.5,49.2,72.5*,0.5,-13.2
Cc1ccc(-c2noc(-c3ccccc3C(=O)N3CCCC3)n2)cc1,0.7,0.7,33.2,27.2,-1.1,-21.4
Nc1nnc(SCc2cccc(C(F)(F)F)c2)s1,0,1.3,-26.4,95.5*,-2.7,-1.2
O=C(N/N=C/c1ccncc1)/C(=C/c1ccccc1)NC(=O)c1ccccc1,0.5,0.2,78.7*,51.0*,-1.0,.
COc1ccccc1NC(=O)c1sc2ncn(Cc3cccc4ccccc34)c(=O)c2c1C,.,.,.,.,4.1,.
O=C(CNC(=S)N(Cc1ccccc1)Cc1cccnc1)NC1CCCCC1,.,.,.,.,-2.7,.
COc1ccc(CN(C(=O)CSc2nnc(-c3ccccc3F)o2)c2ccc(F)cc2)cc1,0.4,0.2,76.4*,61.7*,2.6,-5.2
CC(NC(=O)c1ccco1)c1ccc2c(c1)OCCO2 (stereo not drawn),.,.,.,.,-1.9,29.9
O=C(N/N=C/c1ccc(-c2ccc([N+](=O)[O-])cc2)o1)C(O)c1ccccc1 (stereo not drawn),.,.,.,.,5.5*,.
O=c1[nH]nc(Sc2ncnc3sccc23)n1CCc1ccccc1,0.2,0.8,24.9,80.3*,-3.5,-8.7
Cn1nc(C(F)(F)F)c(C(=O)Nc2ccc(F)cc2F)c1Oc1cccc(Cl)c1,0.9,0.8,22.0,13.7,-1.4,.
CCOC(=O)C1CCCN(Cc2sccc2C)C1 (stereo not drawn),0.5,1,3.9,48.5,-1.9,-5.7
O=C1c2ccccc2C(=O)N1CCCCCc1nc(-c2ccccc2)no1,0.9,0.6,40.5,5.6,-1.8,-7.0
CN(C)c1ccc(C(CNS(=O)(=O)c2ccc(F)c(F)c2)c2c[nH]c3ccccc23)cc1 (stereo not drawn),.,.,.,.,-4.9,.
CCOC(=O)c1sc(NC(=O)c2sccc2C)cc1C,0.7,0.7,29.0,32.3,-1.8,.
COc1ccc(Cl)cc1N(CC(=O)Nc1ccccc1C(=O)NCc1ccco1)S(C)(=O)=O,0.5,0.5,51.4*,45.8,-1.7,0.1
CC(NC(=O)CSc1nc2ccccc2n1CCC#N)c1ccc(F)cc1 (stereo not drawn),0.1,0.5,54.7*,93.7*,-1.2,0.0
O=[N+]([O-])c1ccccc1Sc1nccn1Cc1ccccc1,.,.,.,.,-1.4,.
O=c1c2c(n3nnnc3n1Cc1ccccc1)-c1ccccc1CC21CCCC1,0.7,0.3,72.3*,34.5,-1.1,0.9
N#Cc1cnn(-c2nc(SCc3ccccc3)nc3sc4c(c23)CCCC4)c1N,0.9,0.6,41.7,12.2,0.1,14.8
CC(=O)c1ccccc1Oc1nc(CN2CCOCC2)nc2scc(-c3cccs3)c12,0.1,0.3,71.5*,85.4*,-3.0,-4.5
